About 79,000 compounds went through this panel and 15% of them were active in at least one assay; those are over-represented in the sample as a whole. Values without a mark were called inactive. Calls of active or inactive are those of the source. No stated cut-off is given here; in the data, active means growth inhibition above about 70%; inactive means the rest.
assay: NCI Yeast Anticancer Drug Screen. Data for the rad50 strain (AID 155);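 further: 0% = growth of vehicle-only cultures of the same strain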; conditions: S. cerevisiae rad50 strain growth inhibition, stronger effect = higher value; at 50.0 µM unless noted
In short: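 Vehicle-treated cultures provide the reference for the growth inhibition reported for compound-exposed, repair-deficient yeast.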

**Q.** With `O=C1C=C(Nc2ccccc2)C(=O)C=C1Nc1ccccc1` as the molecule, how does the growth inhibition read?
**A.** -2.3%

**Q.** With `CCOC(=O)c1c(C)[nH]c(C(=O)CCN(C)C)c1C` as the molecule, how does the growth inhibition read?
**A.** 7.35%

**Q.** With `CCN(Cc1ccccc1)c1nnnn1-c1ccccc1` as the molecule, how does the growth inhibition read?
**A.** -2.5%

**Q.** With `CC1CC(C)OC(c2ccccc2Cl)O1` (stereo not given) as the molecule, how does the growth inhibition read?
**A.** 24.6%

**Q.** For `CC(=O)OC1CCC2(C)C3CCC4(C)C(C(C)CCCC(C)C)CCC4C3C3CC32C1` (stereo not given), which growth inhibition is on record?
**A.** 30.6%

**Q.** For `CCCCOC(=O)C1CN2C=CC=NC2=NC1(C(F)(F)F)C(F)(F)F` (stereo not given), which growth inhibition is on record?
**A.** -16.1%

**Q.** Which growth inhibition does the source give for `NC(Cc1cc(Br)c(Oc2ccc(O)cc2)c(Br)c1)C(=O)O` (stereo not given) here?
**A.** 19.8%

**Q.** With `CCCCCCC1OC(C)C(C)O1` (stereo not given) as the molecule, how does the growth inhibition read?
**A.** 30.8%

**Q.** With `O=[N+]([O-])/C=C/c1cn(CCCCCCCCCCCCn2cc(/C=C/[N+](=O)[O-])c3ccccc32)c2ccccc12` as the molecule, how does the growth inhibition read?
**A.** -1.5%

**Q.** Which growth inhibition does the source give for `O=C(O)C1CCc2ccccc21` (stereo not given) here?
**A.** -15.8%

**Q.** With `C=CCN(CC=C)C(=O)Nc1cccc(C)c1` as the molecule, how does the growth inhibition read?
**A.** -27.2%

**Q.** For `CC1Sc2ccccc2-c2[nH]c3ccccc3c21` (stereo not given), which growth inhibition is on record?
**A.** 32.8%

**Q.** Which growth inhibition does the source give for `O=C1OCC=C1Sc1ccccc1` here?
**A.** -1.7%

**Q.** Which growth inhibition does the source give for `O=C1C(CN2CCCC2)CCCC1CN1CCCC1` (stereo not given) here?
**A.** -3.2%

**Q.** Which growth inhibition does the source give for `Cc1cc(=O)oc2nn(CCO)c(C)c12` here?
**A.** -35.3%

**Q.** Which growth inhibition does the source give for `O=C(OC1OCC(OCc2ccccc2)C(OCc2ccccc2)C1OCc1ccccc1)c1ccccc1` (stereo not given) here?
**A.** 22.6%

**Q.** Which growth inhibition does the source give for `O=S(=O)(Cl)c1ccc(Cl)cc1` here?
**A.** -4.6%

**Q.** With `OCC#CC#CCO` as the molecule, how does the growth inhibition read?
**A.** -3.7%

**Q.** Which growth inhibition does the source give for `Nc1nnc2nc(C3(c4nc5nnc(N)n5[nH]c4=O)CCCC3=O)c(=O)[nH]n12` here?
**A.** 13.4%

**Q.** With `CN[C@@H]1[C@H](O)[C@H](NC)[C@H]2O[C@@]3(O)C(=O)C[C@@H](C)O[C@H]3O[C@@H]2[C@H]1O` as the molecule, how does the growth inhibition read?
**A.** 7.35%

**Q.** For `O=C1CSC(c2c[nH]c3ccccc23)N1c1ccc(Cl)cc1` (stereo not given), which growth inhibition is on record?
**A.** -33.9%

**Q.** For `CC(C)c1ccccc1O`, which growth inhibition is on record?
**A.** 34.9%

**Q.** With `CCn1c2ccccc2c2cc(N=Nc3ccc4c(c3)c3ccccc3n4CC)ccc21` as the molecule, how does the growth inhibition read?
**A.** 44.5%

**Q.** With `C#CC(O)C1OC(C)(C)OC1C1COC(C)(C)O1` (stereo not given) as the molecule, how does the growth inhibition read?
**A.** 4.15%

**Q.** With `CCOC(C)(Cc1ccccc1[N+](=O)[O-])OCC` as the molecule, how does the growth inhibition read?
**A.** 11.4%

**Q.** For `Cc1cc(=O)[nH]c(NN2C(Cl)C(=O)C2c2ccccc2O)n1` (stereo not given), which growth inhibition is on record?
**A.** 16.4%

**Q.** With `O=C1c2cccc3c([N+](=O)[O-])ccc(c23)C(=O)N1Cc1cccnc1` as the molecule, how does the growth inhibition read?
**A.** 99.3% (active)

**Q.** For `CCCCCCCCCCCCCCCCCCNC(=S)N/N=C/c1ccccc1[N+](=O)[O-]`, which growth inhibition is on record?
**A.** -17.1%

**Q.** With `Cc1cc(NC(=O)C(=O)Cc2nc3ccccc3s2)ccc1Cl` as the molecule, how does the growth inhibition read?
**A.** 25.9%

**Q.** Which growth inhibition does the source give for `O=C(O)c1cccc(C(=O)O)c1Sc1ccccc1` here?
**A.** 1.9%

**Q.** For `CCc1ccc(NS(=O)(=O)c2ccccc2[N+](=O)[O-])cc1`, which growth inhibition is on record?
**A.** 31.9%

**Q.** Which growth inhibition does the source give for `CCN(CC)C(=O)CCn1cc(F)c(=O)[nH]c1=O` here?
**A.** -65.8%

**Q.** For `Cc1c(CC#N)cc(C)c2c3c([nH]c12)-c1ccccc1CC3`, which growth inhibition is on record?
**A.** 35.5%

**Q.** With `Cc1ccc(-c2c(C#N)c(O)n(NS(=O)(=O)c3ccccc3)c(=O)c2C#N)cc1` as the molecule, how does the growth inhibition read?
**A.** 4.45%

**Q.** With `COC(=O)c1cc(Cl)ccc1OCC(=O)Nc1ccccc1` as the molecule, how does the growth inhibition read?
**A.** -6.3%

**Q.** Which growth inhibition does the source give for `C#CCN(N=O)C(=O)NCCCCC(NC(C)=O)C(=O)NCc1ccccc1` (stereo not given) here?
**A.** 3.4%

**Q.** For `Clc1cccc(C2ON=C(c3ccccc3)N2C23CC4CC(CC(C4)C2)C3)c1Cl` (stereo not given), which growth inhibition is on record?
**A.** 10.3%

**Q.** With `CC(C)(Nc1ccccc1)C(=O)OC(C)(C)C(=O)Nc1ccccc1` as the molecule, how does the growth inhibition read?
**A.** -7%

**Q.** Which growth inhibition does the source give for `C=CSS/C(=C/N(C=O)Cc1cnc(C)nc1N)CCO` here?
**A.** -10.6%

**Q.** For `CCCCC(Sc1nn(C2OC(COC(=O)c3ccccc3)C(OC(=O)c3ccccc3)C2OC(=O)c2ccccc2)c(=O)[nH]c1=O)C(=O)OCC` (stereo not given), which growth inhibition is on record?
**A.** -1.45%

assay: NCI Yeast Anticancer Drug Screen. Data for the mec2-1 strain (AID 157); conditions: S. cerevisiae mec2-1 strain, stronger effect = higher value; at 50.0 µM unless noted
In short: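 Vehicle-treated cultures served as reference for growth inhibition of compound-exposed mec2-1 yeast.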

**Q.** For `O=C1C=C(Nc2ccccc2)C(=O)C=C1Nc1ccccc1`, which growth inhibition is on record?
**A.** 1.65%

**Q.** For `CCOC(=O)c1c(C)[nH]c(C(=O)CCN(C)C)c1C`, which growth inhibition is on record?
**A.** 0.2%

**Q.** With `CCN(Cc1ccccc1)c1nnnn1-c1ccccc1` as the molecule, how does the growth inhibition read?
**A.** -5.25%

**Q.** For `CC1CC(C)OC(c2ccccc2Cl)O1` (stereo not given), which growth inhibition is on record?
**A.** 12.4%

**Q.** For `CC(=O)OC1CCC2(C)C3CCC4(C)C(C(C)CCCC(C)C)CCC4C3C3CC32C1` (stereo not given), which growth inhibition is on record?
**A.** -21.8%

**Q.** With `CCCCOC(=O)C1CN2C=CC=NC2=NC1(C(F)(F)F)C(F)(F)F` (stereo not given) as the molecule, how does the growth inhibition read?
**A.** 27%

**Q.** With `NC(Cc1cc(Br)c(Oc2ccc(O)cc2)c(Br)c1)C(=O)O` (stereo not given) as the molecule, how does the growth inhibition read?
**A.** 12.8%

**Q.** For `CCCCCCC1OC(C)C(C)O1` (stereo not given), which growth inhibition is on record?
**A.** 13.7%

**Q.** Which growth inhibition does the source give for `O=[N+]([O-])/C=C/c1cn(CCCCCCCCCCCCn2cc(/C=C/[N+](=O)[O-])c3ccccc32)c2ccccc12` here?
**A.** -24.6%

**Q.** With `O=C(O)C1CCc2ccccc21` (stereo not given) as the molecule, how does the growth inhibition read?
**A.** -46.5%

**Q.** For `C=CCN(CC=C)C(=O)Nc1cccc(C)c1`, which growth inhibition is on record?
**A.** -43.9%

**Q.** Which growth inhibition does the source give for `CC1Sc2ccccc2-c2[nH]c3ccccc3c21` (stereo not given) here?
**A.** 49%

**Q.** With `O=C1OCC=C1Sc1ccccc1` as the molecule, how does the growth inhibition read?
**A.** -8.05%

**Q.** For `O=C1C(CN2CCCC2)CCCC1CN1CCCC1` (stereo not given), which growth inhibition is on record?
**A.** -29.4%

**Q.** With `Cc1cc(=O)oc2nn(CCO)c(C)c12` as the molecule, how does the growth inhibition read?
**A.** -17.6%

**Q.** With `O=C(OC1OCC(OCc2ccccc2)C(OCc2ccccc2)C1OCc1ccccc1)c1ccccc1` (stereo not given) as the molecule, how does the growth inhibition read?
**A.** -21.5%

**Q.** Which growth inhibition does the source give for `O=S(=O)(Cl)c1ccc(Cl)cc1` here?
**A.** 13.1%

**Q.** Which growth inhibition does the source give for `OCC#CC#CCO` here?
**A.** -7.45%

**Q.** For `Nc1nnc2nc(C3(c4nc5nnc(N)n5[nH]c4=O)CCCC3=O)c(=O)[nH]n12`, which growth inhibition is on record?
**A.** -10.8%

**Q.** With `CN[C@@H]1[C@H](O)[C@H](NC)[C@H]2O[C@@]3(O)C(=O)C[C@@H](C)O[C@H]3O[C@@H]2[C@H]1O` as the molecule, how does the growth inhibition read?
**A.** -23.1%

**Q.** Which growth inhibition does the source give for `O=C1CSC(c2c[nH]c3ccccc23)N1c1ccc(Cl)cc1` (stereo not given) here?
**A.** -25.5%

**Q.** With `CC(C)c1ccccc1O` as the molecule, how does the growth inhibition read?
**A.** 30.7%

**Q.** For `CCn1c2ccccc2c2cc(N=Nc3ccc4c(c3)c3ccccc3n4CC)ccc21`, which growth inhibition is on record?
**A.** 14.7%

**Q.** Which growth inhibition does the source give for `C#CC(O)C1OC(C)(C)OC1C1COC(C)(C)O1` (stereo not given) here?
**A.** 6.5%

**Q.** Which growth inhibition does the source give for `CCOC(C)(Cc1ccccc1[N+](=O)[O-])OCC` here?
**A.** 4.3%

**Q.** For `Cc1cc(=O)[nH]c(NN2C(Cl)C(=O)C2c2ccccc2O)n1` (stereo not given), which growth inhibition is on record?
**A.** -31.5%

**Q.** With `O=C1c2cccc3c([N+](=O)[O-])ccc(c23)C(=O)N1Cc1cccnc1` as the molecule, how does the growth inhibition read?
**A.** 99.7% (active)

**Q.** For `CCCCCCCCCCCCCCCCCCNC(=S)N/N=C/c1ccccc1[N+](=O)[O-]`, which growth inhibition is on record?
**A.** 2.75%

**Q.** Which growth inhibition does the source give for `Cc1cc(NC(=O)C(=O)Cc2nc3ccccc3s2)ccc1Cl` here?
**A.** 12.7%

**Q.** Which growth inhibition does the source give for `O=C(O)c1cccc(C(=O)O)c1Sc1ccccc1` here?
**A.** 1.9%

**Q.** Which growth inhibition does the source give for `CCc1ccc(NS(=O)(=O)c2ccccc2[N+](=O)[O-])cc1` here?
**A.** 42.6%

**Q.** With `CCN(CC)C(=O)CCn1cc(F)c(=O)[nH]c1=O` as the molecule, how does the growth inhibition read?
**A.** -51%

**Q.** With `Cc1c(CC#N)cc(C)c2c3c([nH]c12)-c1ccccc1CC3` as the molecule, how does the growth inhibition read?
**A.** 35.2%

**Q.** With `Cc1ccc(-c2c(C#N)c(O)n(NS(=O)(=O)c3ccccc3)c(=O)c2C#N)cc1` as the molecule, how does the growth inhibition read?
**A.** 6.4%

**Q.** With `COC(=O)c1cc(Cl)ccc1OCC(=O)Nc1ccccc1` as the molecule, how does the growth inhibition read?
**A.** -2.5%

**Q.** Which growth inhibition does the source give for `C#CCN(N=O)C(=O)NCCCCC(NC(C)=O)C(=O)NCc1ccccc1` (stereo not given) here?
**A.** -16.9%

**Q.** With `Clc1cccc(C2ON=C(c3ccccc3)N2C23CC4CC(CC(C4)C2)C3)c1Cl` (stereo not given) as the molecule, how does the growth inhibition read?
**A.** -6.55%

**Q.** With `CC(C)(Nc1ccccc1)C(=O)OC(C)(C)C(=O)Nc1ccccc1` as the molecule, how does the growth inhibition read?
**A.** -25.5%

**Q.** Which growth inhibition does the source give for `C=CSS/C(=C/N(C=O)Cc1cnc(C)nc1N)CCO` here?
**A.** -33.5%

**Q.** Which growth inhibition does the source give for `CCCCC(Sc1nn(C2OC(COC(=O)c3ccccc3)C(OC(=O)c3ccccc3)C2OC(=O)c2ccccc2)c(=O)[nH]c1=O)C(=O)OCC` (stereo not given) here?
**A.** -10.6%
